These results are taken from PubChem BioAssay (EPA / NIEHS).

Inconclusive results are not listed. Calls of active or inactive are those of the source. Rule for the calls: active = hit-call score of the fitted dose curve at least 0.9, where 1 is the maximum; inconclusive = response in the unintended direction; inactive = score below 0.9.

Chain of Glyceraldehyde-3-phosphate dehydrogenase (Homo sapiens) (P04406 whole entry, looked up): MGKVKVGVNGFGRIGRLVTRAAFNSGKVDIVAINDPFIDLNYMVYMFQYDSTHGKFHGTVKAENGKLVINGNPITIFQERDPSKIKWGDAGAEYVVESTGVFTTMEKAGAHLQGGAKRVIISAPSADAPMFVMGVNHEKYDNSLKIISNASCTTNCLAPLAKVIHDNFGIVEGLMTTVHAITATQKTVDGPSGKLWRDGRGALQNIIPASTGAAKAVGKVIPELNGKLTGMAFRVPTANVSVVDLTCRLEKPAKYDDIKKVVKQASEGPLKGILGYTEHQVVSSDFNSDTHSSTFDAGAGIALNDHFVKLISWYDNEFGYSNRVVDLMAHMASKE

Read-out in this assay: Glyceraldehyde-3-phosphate dehydrogenase (Homo sapiens) (UniProt P04406)
Put plainly: CLD_GAPDH_48hr: CellzDirect (CLD) Gene Expression Assay for Baseline Control (Glyceraldehyde 3-phosphate dehydrogenase) at 48 hours (AID 2283706).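 Note: active means higher GAPDH mRNA than DMSO vehicle.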 The gist of the method:
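Primary human hepatocytes dosed daily for two days with fresh chemical at multiple concentrations, 0.2% DMSO vehicle; GAPDH mRNA measured at 48 h by quantitative nuclease protection assay with chemiluminescence, fitted upward relative to DMSO as background control.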
Consider `CC1(C(=O)Nc2ccc(O)c(Cl)c2Cl)CCCCC1`, for which the outcome was inactive.
The result for `Nc1nc(N)nc(NC2CC2)n1` reads “inactive”.
The result for `C[N+]1(C)CCCCC1` reads “inactive”.
The result for `CCC(CC)Nc1c([N+](=O)[O-])cc(C)c(C)c1[N+](=O)[O-]` reads “inactive”; that for `Cc1nn(-c2cc(NS(C)(=O)=O)c(Cl)cc2Cl)c(=O)n1C(F)F`, “inactive”.
In the case of `CCc1cnc(C2=NC(C)(C(C)C)C(=O)N2)c(C(=O)O)c1` (stereo unspecified), the molecule was classed as inactive.
The result for `COP(=O)(OC)OC(Br)C(Cl)(Cl)Br` (stereo unspecified) reads “inactive”.
To `CC1=NNC(=O)N(/N=C/c2cccnc2)C1` belongs “inactive”; to `Nc1c(Cl)cc([N+](=O)[O-])cc1Cl`, “inactive”; to `S=C1NCCN1`, “inactive”.
To `CCOC(=O)CC(SP(=O)(OC)OC)C(=O)OCC` (stereo unspecified) belongs “inactive”; to `CCCOCC(=Nc1ccc(Cl)cc1C(F)(F)F)n1ccnc1`, “inactive”.
Regarding `CCCOc1nn(C(=O)NS(=O)(=O)c2ccccc2C(=O)OC)c(=O)n1C`, the molecule was called inactive.
To `CCCCOC(=O)c1ccccc1C(=O)O` belongs “inactive”; to `CSC1=N[C@@](C)(c2ccccc2)C(=O)N1Nc1ccccc1`, “inactive”; to `CN(C)NC(=O)CCC(=O)O`, “inactive”.
The result for `N#CSCSC#N` reads “inactive”.
The result for `CCC(=NOC/C=C/Cl)C1=C(O)CC(C2CCOCC2)CC1=O` (stereo unspecified) reads “inactive”; that for `CC[C@H](C)[C@H]1O[C@]2(C=C[C@@H]1C)C[C@@H]1C[C@@H](C/C=C(\C)[C@@H](O[C@H]3C[C@H](OC)[C@@H](O[C@H]4C[C@H](OC)[C@@H](NC)[C@H](C)O4)[C@H](C)O3)[C@@H](C)/C=C/C=C3\CO[C@@H]4[C@H](O)C(C)=C[C@@H](C(=O)O1)[C@]34O)O2`, “inactive”; that for `CN(C)[C@@H]1C(=O)C(C(N)=O)=C(O)[C@@]2(O)C(=O)C3=C(O)c4c(O)cccc4[C@@](C)(O)[C@H]3[C@H](O)[C@@H]12`, “inactive”.
With `CNC(=O)ON=C(C)SC`, the molecule was called inactive.
